The supplement of paper PMC10849652
Of roughly 7,900 targets only a part is listed; those with a hit were picked by preference. About 0.6% of all pairs of compound and target were hits. A number with no mark means an inactive call.

Key:
Experiment in all cases: log2 fold change, soluble protein after heating vs DMSO (PISA); higher = thermal stabilisation; K562 cells, 10 uM, 30 min; active = over 0.2 and 3.5 SD of the protein, either way, in both replicates (recomputed)
[1] = compound: CS(=O)(=O)c1ccc(-c2cnc(N)c(C(=O)Nc3ccccc3)n2)cc1
Method in brief: (§1)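 Quantification of soluble protein used TMTpro 16plex LC-MS/MS, with channel sums equalised. Samples were the supernatant after 21,000xg for 90 min of pooled aliquots from K562 cells (2×10^6 cells/mL) treated with 10 μM compound for 30 min, heated for 3 min over 48°C-58°C, and extracted in PBS with 0.5% NP-40 at 4°C. Values, from duplicates, describe thermal stability against control samples on a log2 fold-change scale.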

crizotinib = compound: C[C@@H](Oc1cc(-c2cnn(C3CCNCC3)c2)cnc1N)c1c(Cl)ccc(F)c1Cl [crizotinib]
Method in brief: as §1

[2] = compound: C[C@@H]1COCCN1C2=NC(=NC(=C2)C3(CC3)S(=O)(=O)C)C4=C5C=CNC5=CC=C4
Method in brief: as §1

[3] = compound: C[C@H](C1=CC=C(C=C1)C(=O)NC2=C3C=CNC3=NC=C2)N
Method in brief: as §1

duvelisib = compound: C[C@H](Nc1ncnc2nc[nH]c12)c1cc2cccc(Cl)c2c(=O)n1-c1ccccc1 [duvelisib]
Method in brief: as §1

gandotinib = compound: Cc1cc(Nc2cc(CN3CCOCC3)c3nc(C)c(Cc4ccc(Cl)cc4F)n3n2)n[nH]1 [gandotinib]
Method in brief: as §1

tozasertib = compound: Cc1cc(Nc2cc(N3CCN(C)CC3)nc(Sc3ccc(NC(=O)C4CC4)cc3)n2)n[nH]1 [tozasertib]
Method in brief: as §1

[4] = compound: Cc1cc(SCc2sc(-c3ccc(C(F)(F)F)cc3)nc2C)ccc1OCC(=O)O
Method in brief: as §1

doramapimod = compound: Cc1ccc(-n2nc(C(C)(C)C)cc2NC(=O)Nc2ccc(OCCN3CCOCC3)c3ccccc23)cc1 [doramapimod]
Method in brief: as §1

ispinesib = compound: Cc1ccc(C(=O)N(CCCN)[C@@H](c2nc3cc(Cl)ccc3c(=O)n2Cc2ccccc2)C(C)C)cc1 [ispinesib]
Method in brief: as §1

UniProt P52732, sequence (P52732 whole entry, looked up): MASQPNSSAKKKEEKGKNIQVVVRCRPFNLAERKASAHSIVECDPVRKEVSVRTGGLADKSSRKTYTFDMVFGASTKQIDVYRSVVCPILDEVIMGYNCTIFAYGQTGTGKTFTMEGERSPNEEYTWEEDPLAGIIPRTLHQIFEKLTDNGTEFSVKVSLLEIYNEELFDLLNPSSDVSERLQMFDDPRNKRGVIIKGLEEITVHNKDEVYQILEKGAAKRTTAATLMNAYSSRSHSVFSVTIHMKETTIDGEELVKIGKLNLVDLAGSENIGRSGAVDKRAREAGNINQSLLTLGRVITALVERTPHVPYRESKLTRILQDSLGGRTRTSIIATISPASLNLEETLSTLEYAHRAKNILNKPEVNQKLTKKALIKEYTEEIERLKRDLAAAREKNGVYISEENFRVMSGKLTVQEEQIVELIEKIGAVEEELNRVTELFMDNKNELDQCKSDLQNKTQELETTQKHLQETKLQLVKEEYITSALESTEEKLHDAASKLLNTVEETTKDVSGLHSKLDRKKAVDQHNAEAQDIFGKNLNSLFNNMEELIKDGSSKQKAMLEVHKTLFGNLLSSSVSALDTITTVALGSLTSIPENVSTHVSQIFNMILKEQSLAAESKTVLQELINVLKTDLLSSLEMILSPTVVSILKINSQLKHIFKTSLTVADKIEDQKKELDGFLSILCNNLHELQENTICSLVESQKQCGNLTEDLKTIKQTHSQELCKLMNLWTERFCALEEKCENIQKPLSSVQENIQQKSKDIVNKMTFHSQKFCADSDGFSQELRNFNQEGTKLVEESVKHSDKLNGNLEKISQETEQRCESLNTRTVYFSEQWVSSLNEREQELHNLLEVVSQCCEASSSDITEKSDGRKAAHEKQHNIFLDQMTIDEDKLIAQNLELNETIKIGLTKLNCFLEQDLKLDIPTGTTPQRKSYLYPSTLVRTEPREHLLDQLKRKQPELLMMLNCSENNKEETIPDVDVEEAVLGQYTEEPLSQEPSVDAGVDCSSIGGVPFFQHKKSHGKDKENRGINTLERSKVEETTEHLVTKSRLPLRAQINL
UniProt Q9Y2E5, sequence (Q9Y2E5 whole entry, looked up): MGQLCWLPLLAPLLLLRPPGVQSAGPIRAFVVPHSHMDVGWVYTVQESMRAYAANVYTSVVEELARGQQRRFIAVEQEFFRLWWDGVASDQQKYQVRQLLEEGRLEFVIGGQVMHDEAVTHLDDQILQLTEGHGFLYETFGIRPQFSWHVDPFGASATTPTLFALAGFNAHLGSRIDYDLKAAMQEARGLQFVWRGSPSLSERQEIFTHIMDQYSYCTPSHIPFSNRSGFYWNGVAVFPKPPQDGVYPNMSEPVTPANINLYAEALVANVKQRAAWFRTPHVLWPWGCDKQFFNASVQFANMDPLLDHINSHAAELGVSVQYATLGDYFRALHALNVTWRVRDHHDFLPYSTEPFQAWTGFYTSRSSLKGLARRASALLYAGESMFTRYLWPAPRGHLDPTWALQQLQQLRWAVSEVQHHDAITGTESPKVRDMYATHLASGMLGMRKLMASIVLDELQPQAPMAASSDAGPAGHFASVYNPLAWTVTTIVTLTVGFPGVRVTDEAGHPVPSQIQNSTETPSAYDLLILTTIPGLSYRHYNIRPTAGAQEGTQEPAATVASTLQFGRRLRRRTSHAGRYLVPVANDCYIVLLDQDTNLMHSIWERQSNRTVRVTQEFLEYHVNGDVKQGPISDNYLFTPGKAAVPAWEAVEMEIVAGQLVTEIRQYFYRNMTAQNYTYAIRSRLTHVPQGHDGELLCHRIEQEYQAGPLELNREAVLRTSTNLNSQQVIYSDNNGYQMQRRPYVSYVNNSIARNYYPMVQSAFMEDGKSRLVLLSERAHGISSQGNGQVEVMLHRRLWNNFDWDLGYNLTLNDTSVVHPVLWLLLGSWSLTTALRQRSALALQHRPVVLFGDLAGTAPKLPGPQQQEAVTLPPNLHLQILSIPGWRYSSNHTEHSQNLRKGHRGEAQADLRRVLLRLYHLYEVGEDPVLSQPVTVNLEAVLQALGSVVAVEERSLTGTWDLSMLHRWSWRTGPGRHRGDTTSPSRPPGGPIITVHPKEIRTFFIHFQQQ
UniProt Q13418, sequence (Q13418 whole entry, looked up): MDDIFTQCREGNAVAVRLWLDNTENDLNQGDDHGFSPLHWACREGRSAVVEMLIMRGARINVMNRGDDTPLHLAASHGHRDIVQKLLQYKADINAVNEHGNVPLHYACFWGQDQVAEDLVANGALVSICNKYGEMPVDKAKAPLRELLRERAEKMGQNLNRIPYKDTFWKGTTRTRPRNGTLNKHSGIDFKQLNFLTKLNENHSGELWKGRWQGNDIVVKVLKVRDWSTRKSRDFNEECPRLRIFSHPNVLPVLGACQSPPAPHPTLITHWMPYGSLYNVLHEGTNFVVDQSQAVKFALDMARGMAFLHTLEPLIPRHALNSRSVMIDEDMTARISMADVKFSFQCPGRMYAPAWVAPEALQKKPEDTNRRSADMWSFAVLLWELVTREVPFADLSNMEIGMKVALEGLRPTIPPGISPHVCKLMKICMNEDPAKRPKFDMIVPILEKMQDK
UniProt Q12906, sequence (Q12906 whole entry, looked up): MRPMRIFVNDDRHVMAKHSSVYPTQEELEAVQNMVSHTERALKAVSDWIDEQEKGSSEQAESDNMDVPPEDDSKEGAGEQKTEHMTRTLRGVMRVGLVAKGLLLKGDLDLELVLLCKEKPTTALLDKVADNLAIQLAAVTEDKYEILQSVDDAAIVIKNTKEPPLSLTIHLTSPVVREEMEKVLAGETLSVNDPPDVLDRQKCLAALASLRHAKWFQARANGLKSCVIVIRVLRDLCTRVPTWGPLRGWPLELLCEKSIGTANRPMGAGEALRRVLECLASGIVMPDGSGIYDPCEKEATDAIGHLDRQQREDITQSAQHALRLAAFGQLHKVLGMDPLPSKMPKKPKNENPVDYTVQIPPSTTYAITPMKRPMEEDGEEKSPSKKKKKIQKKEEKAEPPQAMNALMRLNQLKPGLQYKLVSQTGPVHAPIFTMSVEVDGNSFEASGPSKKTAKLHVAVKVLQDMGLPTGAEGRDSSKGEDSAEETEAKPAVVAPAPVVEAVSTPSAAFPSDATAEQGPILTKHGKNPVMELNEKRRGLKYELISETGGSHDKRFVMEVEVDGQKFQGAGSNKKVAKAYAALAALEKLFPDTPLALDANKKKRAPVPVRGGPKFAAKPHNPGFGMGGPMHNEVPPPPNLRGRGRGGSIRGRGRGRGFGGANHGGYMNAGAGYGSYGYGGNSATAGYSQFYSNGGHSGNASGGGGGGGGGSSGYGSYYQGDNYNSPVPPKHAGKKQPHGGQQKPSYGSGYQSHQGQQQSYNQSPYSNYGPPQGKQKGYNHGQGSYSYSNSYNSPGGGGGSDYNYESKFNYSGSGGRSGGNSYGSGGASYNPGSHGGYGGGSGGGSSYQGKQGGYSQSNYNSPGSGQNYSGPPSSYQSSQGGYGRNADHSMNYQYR
UniProt O94889, sequence (O94889 whole entry, looked up): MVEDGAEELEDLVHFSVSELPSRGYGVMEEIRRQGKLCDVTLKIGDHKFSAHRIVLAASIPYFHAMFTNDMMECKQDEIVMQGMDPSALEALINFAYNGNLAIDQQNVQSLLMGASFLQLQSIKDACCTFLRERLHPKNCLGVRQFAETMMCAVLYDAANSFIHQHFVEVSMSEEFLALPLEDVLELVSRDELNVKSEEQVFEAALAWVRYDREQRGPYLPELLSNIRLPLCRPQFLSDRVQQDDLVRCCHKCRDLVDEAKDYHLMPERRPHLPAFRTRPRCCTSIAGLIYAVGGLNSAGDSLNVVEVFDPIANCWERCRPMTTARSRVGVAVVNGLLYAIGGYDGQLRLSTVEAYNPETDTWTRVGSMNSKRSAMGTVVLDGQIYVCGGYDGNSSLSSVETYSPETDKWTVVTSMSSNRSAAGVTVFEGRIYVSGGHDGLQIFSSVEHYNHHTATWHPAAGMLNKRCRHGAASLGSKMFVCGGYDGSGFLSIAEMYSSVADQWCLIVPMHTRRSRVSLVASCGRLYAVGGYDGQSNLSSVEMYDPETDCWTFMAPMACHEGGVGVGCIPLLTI
UniProt P52294, sequence (P52294 whole entry, looked up): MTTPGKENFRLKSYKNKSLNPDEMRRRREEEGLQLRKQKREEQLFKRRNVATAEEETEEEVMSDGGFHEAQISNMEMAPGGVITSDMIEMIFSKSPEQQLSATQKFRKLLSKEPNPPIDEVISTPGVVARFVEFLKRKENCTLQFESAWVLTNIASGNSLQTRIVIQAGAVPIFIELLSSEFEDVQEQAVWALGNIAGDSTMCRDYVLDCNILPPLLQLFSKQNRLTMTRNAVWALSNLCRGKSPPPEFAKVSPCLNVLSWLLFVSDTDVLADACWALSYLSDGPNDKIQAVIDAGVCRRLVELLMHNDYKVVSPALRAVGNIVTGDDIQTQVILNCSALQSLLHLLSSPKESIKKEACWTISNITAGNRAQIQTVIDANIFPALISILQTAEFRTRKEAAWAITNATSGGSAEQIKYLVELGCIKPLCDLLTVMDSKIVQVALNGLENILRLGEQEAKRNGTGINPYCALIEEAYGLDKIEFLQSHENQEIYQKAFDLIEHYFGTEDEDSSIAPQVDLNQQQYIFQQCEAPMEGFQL
UniProt Q6P1A2, sequence (Q6P1A2 whole entry, looked up): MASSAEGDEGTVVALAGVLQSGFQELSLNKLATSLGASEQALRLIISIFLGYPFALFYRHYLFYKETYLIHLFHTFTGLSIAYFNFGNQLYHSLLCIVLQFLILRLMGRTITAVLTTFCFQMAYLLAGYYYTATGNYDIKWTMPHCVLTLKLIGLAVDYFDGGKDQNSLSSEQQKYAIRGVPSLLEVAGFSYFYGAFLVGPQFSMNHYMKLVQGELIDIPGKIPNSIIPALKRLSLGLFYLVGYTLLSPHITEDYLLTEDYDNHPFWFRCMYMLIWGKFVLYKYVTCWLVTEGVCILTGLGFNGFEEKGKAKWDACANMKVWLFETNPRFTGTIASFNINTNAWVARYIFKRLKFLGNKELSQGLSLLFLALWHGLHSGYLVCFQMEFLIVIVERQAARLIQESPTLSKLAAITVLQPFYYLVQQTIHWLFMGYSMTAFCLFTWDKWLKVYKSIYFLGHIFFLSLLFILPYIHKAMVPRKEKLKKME

Target | log2 fold change [1] | log2 fold change (crizotinib) | log2 fold change [2] | log2 fold change [3] | log2 fold change (duvelisib) | log2 fold change (gandotinib) | log2 fold change (tozasertib) | log2 fold change [4] | log2 fold change (doramapimod) | log2 fold change (ispinesib)
ILK (UniProt Q13418) | 0.054 | 0.038 | -0.001 | 0.046 | 0.081 | -0.039 | -0.105 | -0.046 | -0.023 | -0.153
MAD2L1 (UniProt Q13257) | 0.02 | -0.076 | 0.092 | -0.004 | 0.024 | -0.139 | 0.101 | 0.037 | 0.034 | -0.023
KIF11 (UniProt P52732) | 0.034 | -0.091 | -0.029 | 0.207 | -0.007 | -0.018 | 0.12 | 0.19 | 0.13 | 0.761 (active)
KPNA1 (UniProt P52294) | -0.021 | -0.169 | -0.029 | 0.084 | 0.047 | 0.01 | 0.075 | -0.008 | 0.062 | -0.012
L2HGDH (UniProt Q9H9P8) | 0.04 | -0.081 | 0.124 | -0.025 | 0.063 | 0.024 | -0.082 | 0.039 | -0.02 | -0.083
MAP3K4 isoform 2 (UniProt Q9Y6R4) | 0.012 | -0.256 (active) | 0.042 | -0.017 | 0.02 | -0.054 | 0.026 | 0 | 0.02 | 0.021
LPCAT3 (UniProt Q6P1A2) | 0.091 | -0.121 | 0.171 | 0.006 | -0.035 | -0.167 | -0.027 | 0.027 | -0.042 | -0.696 (active)
MED8 isoform 2 (UniProt Q96G25) | 0.021 | 0.037 | -0.049 | -0.077 | 0.029 | – | – | -0.079 | -0.031 | 0.012
MAML1 (UniProt Q92585) | -0.022 | 0.074 | 0.053 | -0.056 | – | – | – | – | -0.038 | -0.006
MAP3K20 isoform 2 (UniProt Q9NYL2) | 0.038 | -0.182 | 0.082 | – | – | – | -0.191 | – | 0.096 | –
ILF3 (UniProt Q12906) | -0.152 | -0.201 | -0.284 | – | – | – | – | – | 0.026 | –
ITM2B (UniProt Q9Y287) | 0.065 | -0.193 | -0.032 | 0.038 | -0.15 | – | 0.033 | -0.032 | 0.043 | 0.131
LYN isoform 2 (UniProt P07948) | -0.791 (active) | -0.211 | -0.281 | -0.294 | – | – | – | – | 0.159 | –
MED7 (UniProt O43513) | -0.03 | 0.11 | -0.031 | -0.081 | -0.046 | – | 0.004 | 0.049 | -0.199 | 0.017
KCNK5 (UniProt O95279) | 0.087 | -0.164 | 0.339 | -0.013 | 0.213 | -0.03 | – | 0.242 | -0.165 | –
MAGI1 (UniProt Q96QZ7) | -0.006 | -0.003 | -0.053 | 0.032 | -0.013 | 0.003 | -0.03 | 0.046 | 0.024 | -0.042

Target | log2 fold change [1] | log2 fold change (crizotinib) | log2 fold change [2] | log2 fold change [3] | log2 fold change (duvelisib) | log2 fold change (gandotinib) | log2 fold change (tozasertib) | log2 fold change [4] | log2 fold change (doramapimod) | log2 fold change (ispinesib)
MAPK14 isoform 2 (UniProt Q16539) | 0.087 | -0.062 | -0.018 | -0.013 | -0.072 | -0.022 | 0.031 | 0.017 | – | -0.038
KMT2C isoform 3 (UniProt Q8NEZ4) | 0.013 | – | 0.021 | 0.022 | 0.134 | -0.106 | 0.063 | -0.048 | – | -0.235
IMMP1L (UniProt Q96LU5) | 0.024 | 0.121 | 0.045 | -0.05 | 0.088 | – | -0.058 | 0.012 | 0.015 | -0.063
MASTL (UniProt Q96GX5) | -0.058 | 0.092 | 0.179 | 0.046 | -0.199 | – | – | -0.12 | -0.075 | 0.099
KLC2 (UniProt Q9H0B6) | 0.012 | -0.131 | 0.008 | -0.007 | 0.059 | -0.079 | -0.004 | 0.047 | -0.002 | -0.062
LNPK (UniProt Q9C0E8) | -0.016 | 0.077 | 0.007 | -0.036 | -0.017 | -0.022 | 0.002 | -0.085 | -0.044 | 0.022
LRFN1 (UniProt Q9P244) | 0.108 | -0.006 | -0.15 | -0.198 | 0.038 | – | -0.042 | 0.009 | -0.09 | 0.102
MED22 (UniProt Q15528) | 0.013 | -0.082 | 0.027 | 0.027 | 0.158 | – | -0.036 | 0.049 | 0.027 | -0.098
LSR (UniProt M0QZL9) | -0.03 | – | 0.118 | – | – | – | – | – | – | –
IMMT isoform 2 (UniProt Q16891) | -0.042 | -0.152 | 0.046 | -0.115 | -0.003 | -0.075 | -0.019 | -0.087 | -0.034 | -0.031
MAN2B2 (UniProt Q9Y2E5) | 0.051 | -0.014 | 0.055 | – | 0.094 | – | -0.044 | 0.004 | 0.017 | -0.147
KLHL18 (UniProt O94889) | 0.092 | – | 0.078 | -0.084 | 0.049 | -0.561 (active) | -0.108 | 0.02 | – | 0.028
MARK2 (UniProt E9PC69) | 0.068 | -0.323 | -0.049 | 0.15 | -0.181 | – | -0.263 | 0.12 | 0.119 | -0.232
MAPK14 (UniProt Q16539) | 0.023 | -0.062 | – | 0.018 | -0.129 | -0.099 | -0.066 | 0.015 | – | -0.069
LUM (UniProt P51884) | -0.011 | 0.352 | -0.146 | 0.217 | 0.021 | – | -0.182 | -0.135 | 0.168 | -0.007
